Compounds with a hit are over-represented: about 1.1% of the library has one in this group of screens.
Rv3671c inh – Rv3671c (M. tuberculosis) protease inhibition; inhibition, % at 5.96 µM; P9WHR9; actives 0.048% (n = 320,000); AID 2606; in the data active = inhibition above about 38%;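 note: extracellular domain of Rv3671c used as enzyme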
Target sequence (P9WHR9 whole entry, looked up, the tested form may be a part): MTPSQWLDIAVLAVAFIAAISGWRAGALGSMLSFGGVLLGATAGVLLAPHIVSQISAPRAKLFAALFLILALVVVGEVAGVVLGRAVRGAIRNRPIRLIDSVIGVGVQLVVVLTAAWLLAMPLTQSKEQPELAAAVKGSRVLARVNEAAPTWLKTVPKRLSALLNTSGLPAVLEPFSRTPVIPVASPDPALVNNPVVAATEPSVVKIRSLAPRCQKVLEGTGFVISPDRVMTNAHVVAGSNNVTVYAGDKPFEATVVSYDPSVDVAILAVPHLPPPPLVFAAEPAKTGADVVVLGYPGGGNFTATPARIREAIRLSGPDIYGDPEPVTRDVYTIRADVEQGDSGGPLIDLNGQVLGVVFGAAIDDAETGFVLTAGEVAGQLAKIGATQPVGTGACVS
Mtb betalactam – beta-lactam sensitization of Mtb H37Rv. inhibition, % at 25 µM. M. tuberculosis H37Rv growth with meropenem, percent inhibition. actives 0.27% (n = 330,000); call rule not given here;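 note: growth measured after seven days incubation then overnight dye step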
Mtb UGM inh – blocks M. tuberculosis UGM enzyme. purified UGM, fluorescence polarization probe displacement. actives 0.06% (n = 320,000). P9WIQ1. inhibition, % at 10 µM; in the data active = inhibition above about 10%, passing the limit was not always enough; inconclusive = no clear call, values can overlap the other calls
SSB-PriA inh – blocks PriA binding to SSB C-terminal tail; AlphaScreen SSBct-PriA binding, biotinylated peptide; inhibition, % at 33 µM; actives 0.6% (n = 430,000); AID 1272365; in the data active = inhibition mostly above about 37%, no sharp cut-off; inactive = mostly below about 20%
RecA intein inh – inhibitors of M. tuberculosis RecA intein splicing. P9WHJ3. cell-free RecA intein splicing, fluorescence. inhibition, % (concentration not given with the values). actives 0.75% (n = 290,000); in the data active = inhibition above about 30%; inconclusive = no clear call, values can overlap the other calls
Hits are given with their value; i = inactive; ? = inconclusive; nt = no result given; ! = not active in a repeat.

SMILES | Rv3671c inh | Mtb betalactam | Mtb UGM inh | SSB-PriA inh | RecA intein inh
CCCc1c(-c2ccc(O)cc2)nn(-c2ccc(O)cc2)c1-c1ccc(O)cc1 | i | i | i | i | 51
COc1cccc(N=Cc2ccc(O)cc2O)c1 | i | i | i | i | i
CC(=O)Nc1cccc(NC(=O)CSc2ncc(C(=O)Nc3ccc(F)cc3)c(=O)n2C)c1 | i | i | i | i | i
O=C(Nc1nnc(Cc2cccs2)o1)c1ccc(Cl)s1 | nt | nt | nt | 35 | nt
CCOc1ccc2c(c1)sc(=NS(=O)(=O)c1ccc(OC)cc1)n2C(F)F | nt | nt | nt | i | nt
Cc1ccc(S(=O)(=O)c2c(NS(=O)(=O)c3ccccc3)n(CCc3ccccc3)c3nc4ccccc4nc23)cc1 | nt | nt | nt | 67 | nt
Oc1ccc(C=Nc2cccc3ncccc23)c(O)c1 | i | i | i | 96 | i
CCn1cc(NC(=O)N2CCN(c3cccc(Cl)c3)CC2)c2ccccc21 | nt | nt | nt | 31 | nt
Cc1cccc(NCc2ccc(O)c3ncccc23)c1 | i | i | i | 46.6 | i
CCOC(=O)c1c(NC(=O)COC(=O)c2ncc(Cl)c(Cl)c2Cl)sc(C(=O)N(C)C)c1C | i | nt | i | i | 38
Cc1ccc(N=Cc2ccccc2O)c(C(=O)c2ccccc2)c1 | nt | nt | nt | i | nt
COc1cc2c(cc1OC)C1Cc3ccc(OC)c(OC)c3CN1CC2 (stereo unspecified) | i | i | i | i | i
CCCC(=O)OCC(=O)Nc1ccc(Cl)cc1[N+](=O)[O-] | nt | nt | nt | 78 | nt
O=C(c1ccc(S(=O)(=O)N2CCOCC2)cc1)N1CCS[C@H](c2ccccc2)CC1 | nt | nt | nt | i | nt
O=C(COc1ccc(Oc2ccccc2)cc1)Oc1ccc(Br)cc1 | nt | nt | nt | i | nt
O=C(Nc1ccccc1)Nc1ccccc1NS(=O)(=O)c1cccs1 | i | i | i | i | i
Cn1c(=O)oc2cc(S(=O)(=O)N3CCC(C(=O)N4CC=C(c5ccccc5)CC4)CC3)ccc21 | nt | nt | nt | 115.4 | nt
Cc1cccc(NC2=CC(=NS(=O)(=O)c3cccs3)c3ccccc3C2=O)c1 | nt | nt | nt | i | nt
C=CCc1c(C)nc2c(-c3ccccc3)cnn2c1NCCc1ccc(OC)c(OC)c1 | nt | nt | nt | 36 | nt
Oc1cc(-c2ccncc2)cc2cccnc12 | i | i | i | 55.4 | nt
O=C1C(Cl)=C(NCC2CCCO2)C(=O)N1c1ccccc1 (stereo unspecified) | i | i | i | i | 33
COc1ccc(C(=O)c2c(C)[nH]n(-c3ccccc3)c2=O)cc1OC | nt | nt | nt | i | nt
Cc1cc(N)n(-c2nc3c(c(=O)[nH]2)CCCC3)n1 | nt | nt | nt | 93 | nt
COc1ccc(/C=N/Nc2cc(N3CCCC3)nc(N3CCCC3)n2)cc1 | i | i | i | nt | i
O=C(CSc1n[nH]c(-c2ccccn2)n1)Nc1ccccc1F | i | i | i | 49.8 | i
SMILES | Rv3671c inh | Mtb betalactam | Mtb UGM inh | SSB-PriA inh | RecA intein inh
O=[N+]([O-])c1ccccc1Nc1nc(-c2ccccn2)cs1 | nt | nt | nt | 80 | nt
O=C1OC[C@@H]2CCCN2C(=O)[C@H](CC(=O)N(CCO)Cc2ccccc2)C/C=C/C[C@H]1Cc1ccc(F)cc1 | nt | nt | nt | i | nt
O=C(Nc1nc(-c2ccccn2)cs1)C1CC1c1ccco1 (stereo unspecified) | nt | nt | nt | 99 | nt
O=C(Cn1nnc2ccccc21)NN=C/C=C/c1ccccc1 | nt | nt | nt | i | nt
Cc1cccc(C(=O)NC(C)C(=O)Nc2nc(-c3ccccn3)cs2)c1 (stereo unspecified) | nt | nt | nt | 100 | nt
CCOC(=O)c1c(C)[nH]c(C2=NNC(=Nc3ccccc3OC)SC2)c1C | i | i | i | 54 | i
Cc1ccc(C(=O)Nc2nc(-c3ccccn3)cs2)o1 | i | i | i | i | i
COc1cc2nc(N3CCN(c4cc(C)ccc4C)CC3)nc(N)c2cc1OC | i | i | i | i | i
CCOc1cc2c3c(c1)C1(Nc4ccccc4S1)C(=O)N3C(C)(C)CC2C (stereo unspecified) | i | i | i | 40 | i
O=C(CN1C(=O)CCC1=O)NCCC(O)c1ccsc1 (stereo unspecified) | nt | nt | nt | i | nt
Cc1ccc(NC(=O)c2cccc(C(=O)Nc3ccc(C)cc3C(=O)O)c2)c(C(=O)O)c1 | i | i | 13 | i | i
O=C(Nc1ccc(N2CCOCC2)c2nonc12)C1CCCC1 | i | i | i | i | i
CC1=CC(C)(C)Nc2ccc(OC(=O)C(C)N3C(=O)c4ccccc4C3=O)cc21 (stereo unspecified) | i | i | i | 43 | i
Clc1c2ccccc2cc2cccnc12 | nt | nt | nt | i | nt
COc1cc(/C=C2/C(=N)N3C(=NC2=O)SN=C3S(C)(=O)=O)ccc1OC(=O)c1ccco1 | i | i | i | i | i
COc1ccccc1NC(=O)c1sc(=S)n(-c2cc(C)ccc2C)c1N | nt | nt | nt | 48.0 | nt
O=C(Nc1nc(-c2ccccn2)cs1)c1ccc(=O)[nH]c1 | nt | nt | nt | 95.2 | nt
COC(=O)NC(=O)c1c(NC(=O)c2sc3ccccc3c2Cl)sc(C)c1C | nt | nt | nt | i | nt
COc1ccc(C=NNc2cc(N3CCCC3)nc(N3CCCC3)n2)cc1 | nt | nt | nt | 48.8 | nt
CCCn1nc(C(=O)Nc2nc(-c3ccccn3)cs2)c2ccccc2c1=O | i | i | i | i | nt
O=C(CSc1nc2ccccc2o1)N1CCN(Cc2csc(-c3ccccc3)n2)CC1 | nt | nt | nt | i | nt
O=C(N=c1ccn(-c2nc3ccccc3nc2NS(=O)(=O)c2ccc(Cl)cc2)cc1)c1ccccc1Cl | i | i | 34 | nt | i
O=C1CCN(N=Nc2cccc(Cl)c2)N1 | i | i | i | nt | 40.1
CCn1ccc(C(=O)Nc2nc(-c3ccccn3)cs2)n1 | nt | nt | nt | 95.0 | nt
O=C(Nc1nc(-c2ccccn2)cs1)c1ccccc1-n1cnnn1 | i | i | i | 80.8 | nt
SMILES | Rv3671c inh | Mtb betalactam | Mtb UGM inh | SSB-PriA inh | RecA intein inh
CSc1ccccc1C(=O)NCCn1cnc2ccsc2c1=O | nt | nt | nt | i | nt
CC(C)=NNc1nc2ccccc2[nH]1 | nt | nt | nt | 69 | nt
O=C(CNCc1ccccn1)Nc1cc(S(=O)(=O)N2CCCCC2)ccc1Cl | i | i | i | 41 | i
CCn1ccc(C(=O)N(CCN2CCOCC2)c2nc3c(C)ccc(Cl)c3s2)n1 | nt | nt | nt | i | nt
COc1ccc(OC)c(Nc2nnc(C)c(=O)[nH]2)c1 | i | i | i | i | i
CC(Oc1ccc(C#N)cc1)C(=O)Nc1nc(-c2ccccn2)cs1 (stereo unspecified) | nt | nt | nt | 109 | nt
COc1ccc(C=Nc2cccnc2N)cc1 | i | i | i | i | nt
Cc1cc(C)c(S(=O)(=O)N2CCN(C(=O)c3c(C)nn(-c4ccccc4)c3Cl)CC2)c(C)c1 | nt | nt | nt | 44 | nt
O=C(Nc1nnc(Cc2cccs2)o1)c1ccc2ncsc2c1 | nt | nt | nt | 71 | nt
Cc1ccc(C)c(NC2=C(Cl)C(=O)OC2OC(=O)c2ccco2)c1 (stereo unspecified) | i | i | i | i | 46
CN(C)CCN(C(=O)c1ccc2ccccc2c1)c1nc2c(F)cc(F)cc2s1 | i | i | i | 37! | i
COc1ccc(-c2[nH]n(-c3ccc([N+](=O)[O-])cc3)c(=O)c2C=NCc2ccc(F)cc2)cc1 | i | i | i | i | i
Cc1ccc(N2CC(C(=O)NCCn3cccnc3=O)CC2=O)cc1C (stereo unspecified) | nt | nt | nt | i | nt
O=C(CSc1n[nH]c(-c2cccnc2)n1)Nc1ccccc1 | i | i | i | i | i
Cn1cnc(S(=O)(=O)N2CCC(S(=O)(=O)Cc3ccco3)CC2)c1 | nt | nt | nt | 68 | nt
O=C(CSc1cccc2cccnc12)NC1CCS(=O)(=O)C1 (stereo unspecified) | nt | nt | nt | 37 | nt
Oc1ccc(CNc2ccc(F)cc2)c2cccnc12 | i | i | i | 78.4 | i
CCCCOCCCn1c(NS(=O)(=O)c2ccc(F)cc2)c(S(=O)(=O)c2ccc(C)cc2)c2nc3ccccc3nc21 | nt | nt | nt | 67 | nt
Cc1ccc(-c2csc(NC(=O)CSc3nc4ccccc4c(=O)n3CCCN(C)C)n2)cc1 | i | i | i | 55 | i
Oc1ccc(CNc2ccccc2Br)c2cccnc12 | nt | nt | nt | i | nt
CCOc1ccc(CC(=O)Nc2cccc(-n3c(C)nc4ccccc4c3=O)c2)cc1 | nt | nt | nt | i | nt
C=C(C)C(=O)Nc1cccc(C2=NOC3(C2)C[C@@H](C(N)=O)N(C(=O)c2ccc(OC)cc2)C3)c1 (stereo partly specified) | i | i | i | 47.8 | i
Cc1csc(NC(=O)CSc2nnc3ccc(-c4ccco4)nn23)n1 | nt | nt | nt | i | nt

Screening results as filed in PubChem.
